Laboratory results reported in paper PMC7819943, “Rice protein-binding microarrays: a tool to detect cis-acting elements near promoter regions in rice”.
In all, about 35,000 sequences were measured (“fluorescence intensity (a.u.)”: median about 10,000, highest 2% from about 52,000 on). Many of the other results were omitted from the sample, so the highest values are more common in it than they were.

Each sequence was assayed against T1, OsWOX13 (Oryza sativa, UniProt Q5QMM3 1-267) (assay: protein-binding microarray (RPBM); PBS, 2% BSA, 51.3 ng/ul salmon testes DNA, 50 uM zinc acetate, 200 nM TF, 25 C, 1 h; high values mean tight binding). Details: protein: recombinant; tags: N-terminal polyhistidine and DsRed monomer fusion (pET32a); label: CyDye5-dUTP incorporated in the synthesized complementary strand; 3' TTTTT single-stranded linker to array surface; dsDNA, one strand shown.
T1 sequence: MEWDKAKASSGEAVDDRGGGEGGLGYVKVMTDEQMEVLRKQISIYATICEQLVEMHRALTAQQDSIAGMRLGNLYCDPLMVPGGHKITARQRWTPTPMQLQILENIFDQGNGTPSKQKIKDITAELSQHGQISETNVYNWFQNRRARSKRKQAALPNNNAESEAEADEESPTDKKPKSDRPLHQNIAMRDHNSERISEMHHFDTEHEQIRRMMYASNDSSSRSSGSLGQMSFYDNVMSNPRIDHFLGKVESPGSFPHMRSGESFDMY
Outline: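 Using Ni–NTA, transcription factors fused N-terminally to polyhistidine and DsRed were purified after expression in E. coli BL21-CodonPlus. These were incubated at 200 nM with a blocked, double-stranded custom Agilent array for 1 h at 25 °C in a buffer containing 50 µM zinc acetate, and the array was washed. The binding signal is per-feature fluorescence intensity (arbitrary units) on an Axon 4000B scanner.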

Sequence | binding signal
AGTAGATTTTGACATGCTGTGTGTTAACAATGGGAGTAGACGGAGTCACCTAGTGCAG | 3550 fluorescence intensity (a.u.)
CTAATTGAATAATCAAAATTTTAATCTTTGGTCGATAATGCGGAGTCACCTAGTGCAG | 63700 fluorescence intensity (a.u.)
ACTAATGATGGATTAATTAGGCTTAATATATTCATCTCGCCGGAGTCACCTAGTGCAG | 58100 fluorescence intensity (a.u.)
CGATGATTGTTAGTATACACTATATGTATGGTGTTTATCCCGGAGTCACCTAGTGCAG | 40600 fluorescence intensity (a.u.)
ATTGTTGCTGCTGCTGGATTGATTAGTGGTTAAGCAGATTCGGAGTCACCTAGTGCAG | 5320 fluorescence intensity (a.u.)
GCTTGACTAACATATTCTGTTGGATTGCTACCGCGCCATGCGGAGTCACCTAGTGCAG | 7150 fluorescence intensity (a.u.)
CGATCTAATTGTGAATCCTCTACCCTAGAGGACCTCCTATCGGAGTCACCTAGTGCAG | 4020 fluorescence intensity (a.u.)
GTGTAATTTTGTTAGGAAATTTGGGTTTGAATCAGTGGAACGGAGTCACCTAGTGCAG | 12500 fluorescence intensity (a.u.)
CTCTTGATTGCGGCGCGACTGCGAGCGAGAGAGCTTCACGCGGAGTCACCTAGTGCAG | 20500 fluorescence intensity (a.u.)
TTCAGTTTCTAGCTGGAAGAGACCTCCTATCATATATTTCCGGAGTCACCTAGTGCAG | 53600 fluorescence intensity (a.u.)
TACACTAATTAATTAAGCATTAATCGTGGGAAGAGTAACGCGGAGTCACCTAGTGCAG | 47000 fluorescence intensity (a.u.)
TCCCAATTAAGTCAATCAGTAATAATAAATAATTATGAACCGGAGTCACCTAGTGCAG | 32500 fluorescence intensity (a.u.)
ATCAATCAATCAATCAATCAGCAAAGAGCATCCCAAACAACGGAGTCACCTAGTGCAG | 33900 fluorescence intensity (a.u.)
ATTGATTTGATTGTATTCATAATCATACAATTATCTTAGCCGGAGTCACCTAGTGCAG | 65200 fluorescence intensity (a.u.)
TTCAACCATAAATTGAATTGAATAGGACGGATGATGGTTACGGAGTCACCTAGTGCAG | 12700 fluorescence intensity (a.u.)
CTTGTATGTTTGTGGATTGATATATTATATATTGATATATCGGAGTCACCTAGTGCAG | 6720 fluorescence intensity (a.u.)
AAGATAATGATGTAGACACGCAATCTGCGCGGGCCCACCACGGAGTCACCTAGTGCAG | 6040 fluorescence intensity (a.u.)
GTACATTTTAATGATTATATTATGATGATGAAAATTGTATCGGAGTCACCTAGTGCAG | 15300 fluorescence intensity (a.u.)
ATTAGCAATTAATTAATTATTAATTGGATAATTAATCACTCGGAGTCACCTAGTGCAG | 64800 fluorescence intensity (a.u.)
AAGTTATATATATTGATGATTTATACAACTTTGTTGGTGACGGAGTCACCTAGTGCAG | 3620 fluorescence intensity (a.u.)
TAGGAGATTATATTTAAATTAACTTTAAAGAGAAATCTTGCGGAGTCACCTAGTGCAG | 11600 fluorescence intensity (a.u.)
AATCCTAATTATAAGATTTAAGACCTTTCTCTTCACTTCACGGAGTCACCTAGTGCAG | 9800 fluorescence intensity (a.u.)
AATAACTAATTGCATAGATTGTGACTAATTTGCGATGCGACGGAGTCACCTAGTGCAG | 55200 fluorescence intensity (a.u.)
TTGACTTGTACATAGTAATGATTGGCAGGTAATGACGTACCGGAGTCACCTAGTGCAG | 24100 fluorescence intensity (a.u.)
GAAGTTATTAACAAATTAGATACATCTCTTGTTTAGATTACGGAGTCACCTAGTGCAG | 4700 fluorescence intensity (a.u.)
CATAATGATTGCGTTGAACGTTGGTTGCTTGATCATCTTTCGGAGTCACCTAGTGCAG | 18600 fluorescence intensity (a.u.)
